Test results reported in PubChem BioAssay AID651706 (NMMLSC, 2012).
About 55 (2%) of roughly 2,300 compounds were called active.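 Rule for the calls: active = share of green or green-and-red cells above 9 and 9% in run 1 or 4 and 3% in run 2; inactive = the rest, inconclusive results apart.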 Only a sample is shown.

Assay: inducers of myeloid progenitor differentiation, confirmation, cell-based, GFP/Mac1 flow cytometry, cherry pick 01 (AID 651706);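 for differentiation response: plate controls were double positive share in DMSO wells for no effect and share in positive control wells for full effect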;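 for double positive cells: share of live cells carrying both lysozyme GFP and MAC1 staining after four days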
Details: ER-HoxA9 myeloid progenitors, stronger effect = higher value; differentiation response: GFP/Mac1 double-positive flow; double positive cells: measured here: percent double positive cells
In the case of CCOC(=O)c1c(-c2ccc(C)cc2)csc1/N=C(\C)C1=C(O)c2ccccc2C1=O, the differentiation response is reported as 12.2% (inactive) and the double positive cells is reported as 3.3%.
With N#CC1=C(N)Oc2c(sc3ccccc23)C1c1ccco1 (centres undefined) the differentiation response was 50% (inactive) and the double positive cells was 25%.
For O=C1c2ccccc2C(=O)N1Cc1cc(-c2ccccc2Cl)no1, the differentiation response was 2.85% (inactive) and the double positive cells was 1.25%.
For O=C(NCC1CCCCC1)NCC1CCCCC1, the differentiation response was 0.8% (inactive) and the double positive cells was 0.5%.
For COc1cc(/C=C2/SC(=S)N(Cc3ccccc3)C2=O)cc(OC)c1O, the differentiation response was 2.8% (inactive) and the double positive cells was 0.4%.
For CN(C(=O)CSc1nnc(C2CC2)n1C)C1CCCc2ccccc21 (centres undefined), the differentiation response was 2.6% (inactive) and the double positive cells was 2.05%.
For CC(C)CC(COCc1ccc(Cl)cc1)N1CCN(C(=O)c2ccc(C(F)(F)F)cc2)CCC1=O (centres undefined), the differentiation response was 2.15% (inactive) and the double positive cells was 1.95%.
In the case of Cc1ccc(C)c(S(=O)(=O)N2CCN(c3ncnc4sccc34)CC2)c1, the differentiation response is reported as 5.55% (inactive) and the double positive cells is reported as 0%.
For Cc1cccc(-n2c(SCC(=O)Nc3cccc(S(=O)(=O)NC4=NCCCCC4)c3)nc3ccccc3c2=O)c1C, the differentiation response was 17.3% (inactive) and the double positive cells was 0.7%.
For CCOC(=O)c1c(-c2ccccc2)oc2ccc(OCC(=O)NN)cc12, the differentiation response was 2.65% (inactive) and the double positive cells was 0.85%.
With CCOC(=O)C(C(=O)OCC)C(C#N)c1ccccc1 (centres undefined) the differentiation response was 1% (inactive) and the double positive cells was 0.7%.
For COc1cc(/C=C(\C#N)c2nc3ccccc3[nH]2)ccc1O, the differentiation response was 20.1% (inactive) and the double positive cells was 1.25%.
For Cc1ccc(Nc2cc(C)nc3c(C)ccc([N+](=O)[O-])c23)cc1, the differentiation response was 11.4% (inactive) and the double positive cells was 0.55%.
With COc1ccccc1NC(=O)c1cc(Cl)nnc1Cl the differentiation response was 0% (inactive) and the double positive cells was 0%.
For O=C(NCCN=C1NS(=O)(=O)c2ccccc21)c1ccc(S(=O)(=O)N2CCOCC2)cc1, the differentiation response was 1.35% (inactive) and the double positive cells was 1.3%.
In the case of COCCCn1c(=O)/c(=C/c2ccccc2OC(C)C)s/c1=C(\C#N)C(=O)Nc1ccc(C(=O)O)cc1, the differentiation response is reported as 3.5% (inactive) and the double positive cells is reported as 1.7%.
In the case of Cc1c(C(=O)OCC(=O)N(CCC#N)c2ccccc2)oc2c1ccc1ccccc12, the differentiation response is reported as 0% (inactive) and the double positive cells is reported as 0%.
For CCOc1ccc(C(=O)Nc2ccc(S(=O)(=O)NCC3CCCO3)cc2)cc1OCC (centres undefined), the differentiation response was 1.5% (inactive) and the double positive cells was 1.2%.
For O=C(Nc1cccc(-c2nc3ncccc3o2)c1)c1ccco1, the differentiation response was 1% (inactive) and the double positive cells was 0.45%.
In the case of Cn1c2ccccc2c2cc(/C=C(\NC(=O)c3ccccc3)C(=O)NCC(=O)O)ccc21, the differentiation response is reported as 3.05% (inactive) and the double positive cells is reported as 2.15%.
In the case of CN1CCC(CN)(N2CCN(c3ccccc3)CC2)CC1, the differentiation response is reported as 1.95% (inactive) and the double positive cells is reported as 1.25%.
With O=C(CN1CCN(C2CCCCC2)CC1)Nc1ccccc1N1CCCCC1 the differentiation response was 1.2% (inactive) and the double positive cells was 0.65%.
